From PubChem BioAssay (NCI)
Compounds without any hit were thinned out: in the full panel of roughly 79,000, 15% have a hit. Values without a mark were called inactive. No stated cut-off is given here; in the data, active means growth inhibition above about 70%; inactive means the rest.

Assay: NCI Yeast Anticancer Drug Screen. Data for the sgs1 strain (AID 173);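 further: 0% = growth of vehicle-only control cultures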
Conditions: S. cerevisiae sgs1 mutant, at 1.2 µM, hits give high values
Method in brief: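 Each compound was added to cultures of the altered yeast strain. Growth was recorded, and inhibition was derived by comparison with vehicle controls.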

SMILES	growth inhibition [%]
CCCCCCOC(=O)NCCOC(=O)Nc1ccccc1	2
C[C](C)(C)[Ge]([O][Ge]([c]1ccccc1)[c]1ccccc1)([O][Ge]([c]1ccccc1)[c]1ccccc1)[C](C)(C)C	8
CCc1c(Cl)c(C)cc(O)c1Cl	-4
Cc1nc(Nc2ccccc2[N+](=O)[O-])sc1C(=O)CC(=O)C(=O)Nc1c(C(C)C)cccc1C(C)C	2
O=[N+]([O-])c1cccc2nc3ccccc3c(NCCCn3ccnc3[N+](=O)[O-])c12	61
CCCCCCC(O)CNCc1ccnc2ccc(OC)cc12 (stereo not drawn)	6
Cc1c2cccc(Sc3ccccc3)c2c2c3c(cccc13)[S+](c1ccccc1)C2 (stereo not drawn)	10
C=C1CCC(O)C/C1=C/C=C1\CCCC2(C)C1CCC2C(C)CCCC(C)C (stereo not drawn)	-23
NC1=NNC2(C(N)=N1)c1ccccc1-c1ccccc12	12
COc1cc2cc3c4cc(OC)c(OC)cc4cc[n+]3c(C)c2cc1OC	-19
COC(=O)NC1C(C)OC(OC2C/C=C(/C)C3C=CC4C(OC5CC(OC6CC(O)C(OC7CC(O)C(OC)C(C)O7)C(C)O6)C(O)C(C)O5)C(C)CC(C)C4C3(C)/C(O)=C3\C(=O)OC4(CC(C)C(CO)=CC4/C=C\2C)C3=O)CC1(C)[N+](=O)[O-] (stereo not drawn)	0
O=C1CSC(c2cccc(Cl)c2)N1c1ccc(-c2ccc(-n3c(-c4ccccc4)nc4ccccc4c3=O)cc2)cc1 (stereo not drawn)	0
CCOC(=O)C(C(=O)OCC)=P(c1ccccc1)(c1ccccc1)c1ccccc1	0
